Experimental data published in publication PMC12136788.
Residue numbers refer to the chain shown, from its start. Over roughly 5,800 sequences, “enrichment r” has its median near 0.54; the highest 2% begin near 16. For the sample, the highest values were picked, then their nearest neighbours and some sequences at random.

B1: chr19:38730201:38730298:+|3pUTR|ENSG00000130402|msi1_unk|FALSE|overlapping (ssRNA)
RNA: GGGAGUUCUACAGUCCGACGAUCCAGAGAAUUACUAUUUACUUUAUUAACUUACGGAUUUAUUAUAUAAAUAUAUAUUCACCUAGCAACAUAUCUCUGCCGUCUCUCCUGCUCUCAUAAUGAAGACAUAGCCGAUUCUCUGCCCAACAGAGGAUUGAGCAUCA
B2: chr12:66123492:66123593:-|3pUTR|ENSG00000139233|msi1|FALSE|unique (ssRNA)
RNA: GGGAGUUCUACAGUCCGACGAUCAUGCUACCCAAUAUCCAGUUAUAAUCAGGCCUCAACGUUCUGUCAGGUAUUAAUAUGGUUAGAAUUGUUCUUACAACUGGUAAUUAUAGUCAAUAGAGAUAAAACAGAUGAUGUACUGACCAACAGAGGAUUGAGCAUCA
B3: chr19:38730201:38730298:+|3pUTR|ENSG00000130402|msi1_unk|total|mutant (ssRNA)
RNA: B1 RNA with U83C, A84C, U128C, A129C
B4: chr19:18196783:18197469:-|three_prime_utr|ENSG00000105649|control|control|control (ssRNA)
RNA: GGGAGUUCUACAGUCCGACGAUCACUACCCGGGCCUGACCCGGCCCCUACCAGCCACGGGCACAAGACCCCUGCUCCUGACUUAGCCCGUCACCCUUAUUUAUUAUUGUAGCUAUUUAUUUAUUUAUUGAAGAUGUCCCCCAGCAACAGAGGAUUGAGCAUCA
B5: chr7:20410151:20410448:+|3pUTR|ENSG00000105855|msi1|total|mutant (ssRNA)
RNA: GGGAGUUCUACAGUCCGACGAUCACCCGUGUCGUUGCCGCACUUUACUGUAAUAUAUAACUUAUUCCGAUCAGCACCGAAUGCCGAUCCUCUGAAGAGCACUGAUUACACUUUACAGGUACCUGUUAUCCCUACGCUUCCCAGCAACAGAGGAUUGAGCAUCA
B6: chr3:58425360:58425463:+|3pUTR|ENSG00000168297|unk|FALSE|unique (ssRNA)
RNA: GGGAGUUCUACAGUCCGACGAUCAGACAGCUCCUAGAAACAUUCCUCUUACAGUUCAUUUCUCUAAAGCAUUUUCUGAUUCUUAGAUAACUCCAAUUUUUGCUACCUUUAUCUUAGACAUUAACACUAUAGCCCAAAGCAUAGCAACAGAGGAUUGAGCAUCA
B7: chr12:66123492:66123593:-|3pUTR|ENSG00000139233|msi1|total|mutant (ssRNA)
RNA: B2 RNA with U83C, A84C, U110C, A111C, U117C, A118C
B8: chr11:613205:613595:-|three_prime_utr|ENSG00000185507|control|control|control (ssRNA)
RNA: GGGAGUUCUACAGUCCGACGAUCCUGCACGUUCCUAUACGGCCCCCCAGACCCAGCUGUCCGGGCCACAGACCCCCAGCAGGUAGCAUUCCCCAGCCCUGCCGAGCUCCCGGACCAGAAGCAGCUGCGCUACACGGAGGAACUCAACAGAGGAUUGAGCAUCA
B9: chr7:20410151:20410448:+|3pUTR|ENSG00000105855|msi1|FALSE|unique (ssRNA)
RNA: B5 RNA with C26U, C27A, C37U, C38A, C66U, C67A, C76U, C77A, C83U, C84A
B10: chr4:56461171:56461272:+|3pUTR|ENSG00000128050|msi1|FALSE|bound_elsewhere (ssRNA)
RNA: GGGAGUUCUACAGUCCGACGAUCCUUCUGUAACCACAGUGACUACAAGUAGUUCUUUCUCUAUUGAAUUAUUAGGUCCAGAAUAGAAGAUGUCAUUGUACACUUUAUUUCCCUCACACUGUGUUAUGCUCUGAUGUGCUAUGCCAACAGAGGAUUGAGCAUCA
B11: ENSG00000154556:stop:overlap|stop_codon|ENSG00000154556|stop_codon|NA|stop_codon (ssRNA)
RNA: GGGAGUUCUACAGUCCGACGAUCCUUCUUCCCCAUCAAGAGCAAAAGUUACUCAGGGCUCAACGGCAACCCCUCCAGUGAGUUAGAUUACUGUAGCACUUACAGACAGCACUUGGAUGUCCCUCGGGACUCACCAAGAGCCAUCAACAGAGGAUUGAGCAUCA
B12: chr16:66721972:66722075:-|3pUTR|ENSG00000135720|unk|FALSE|unique (ssRNA)
RNA: GGGAGUUCUACAGUCCGACGAUCUUUUUAAUUCAGUUUUUUAAAAAAACAAAUGUAUUGUGGCUUCCAGUUACCAGGUUGUCUAGGUAAUGACAGUAAACUGACUGUAGAAUGAUAAUUGUGGUAUAGUGACCAAUAGAUGCCCAACAGAGGAUUGAGCAUCA
B13: ENSG00000115216:stop:overlap|stop_codon|ENSG00000115216|stop_codon|NA|stop_codon (ssRNA)
RNA: GGGAGUUCUACAGUCCGACGAUCACAAGUUCAAUUUUGCCAGGAACAGUACCCUCAACUCAGCCGCUGUCACCGUCUCCUCUUAGAGCUCACUCGGGCCAGGCCCUGAUCUGCGCUGUGGCUGUCCCUGGACGUGCUGCAGCCCAACAGAGGAUUGAGCAUCA
B14: chr11:13729208:13729309:+|3pUTR|ENSG00000197601|unk|FALSE|unique (ssRNA)
RNA: GGGAGUUCUACAGUCCGACGAUCAAAGUUGGUAGAUAUUUGAUUCUUCAUUUUUUGUUUUUUUCAUUAGUUGAAGUGGGUUUUAGUUUUGUUUAAAAUUAUAACCAGCGUAUUUUCACAUCAUUCUGUAAGUUAAAUGAUAUCCAACAGAGGAUUGAGCAUCA

Biological target: MSI1 full-length (mouse, UniProt Q61474 1-362)
Sequence (Q61474 whole entry): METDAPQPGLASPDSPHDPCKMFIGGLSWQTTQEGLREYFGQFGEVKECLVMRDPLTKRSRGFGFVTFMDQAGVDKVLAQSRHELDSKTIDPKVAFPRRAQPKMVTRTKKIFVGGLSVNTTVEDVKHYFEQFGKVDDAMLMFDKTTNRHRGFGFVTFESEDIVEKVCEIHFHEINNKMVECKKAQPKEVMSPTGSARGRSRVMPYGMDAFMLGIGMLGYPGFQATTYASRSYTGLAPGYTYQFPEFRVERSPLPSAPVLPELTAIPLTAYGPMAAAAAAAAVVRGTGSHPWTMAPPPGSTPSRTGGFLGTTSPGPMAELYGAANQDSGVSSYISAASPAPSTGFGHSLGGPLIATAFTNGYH
Assay: nsRBNS (natural sequence RNA bind-n-seq); RBNS binding buffer (assumed for nsRBNS): 25 mM Tris pH 7.5, 150 mM KCl, 3 mM MgCl2, 0.01% Triton X-100, 500 ug/ml BSA, 20 U/ml SUPERase-In, 4 C; UNK is unkempt and MSI1 is Musashi-1; names of the RNAs are library labels; protein concentration not given here; high values mean tight binding

| Binder | binding signal [enrichment R] |
| --- | --- |
| B1 | 39.3 |
| B2 | 17.7 |
| B3 | 5.81 |
| B4 | 48.8 |
| B5 | 0.529 |
| B6 | 8.08 |
| B7 | 0.303 |
| B8 | 0.649 |
| B9 | 16.1 |
| B10 | 1.03 |
| B11 | 0.595 |
| B12 | 9.43 |
| B13 | 0.763 |
| B14 | 1.97 |
